The target of assay [1] is Voltage-gated inwardly rectifying potassium channel KCNH2 (Homo sapiens) (UniProt Q12809). The assay can be described thus: Human Ether-a-go-go-Related Gene (hERG) channel small molecule antagonists: fluorescence cell-based qHTS assay (AID 1671200).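 Also: hERG-expressing U2OS cells given a thallium stimulus after FluxOR II dye loading; nearly all actives have a fitted effect of over 50% in size.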 Particulars: hERG-U2OS cells, FluxOR thallium flux fluorescence; series mostly up to 76.8 µM. The method in brief: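 Channel function was assessed by thallium flux. Cells seeded the previous day and kept at 37 C took up FluxOR II dye over 1 h in the dark at room temperature, then sat another 10 min before stimulation.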
On the technique in general: hERG is a cardiac potassium channel; its block is linked to QT prolongation.

The target of assay [2] is Cytochrome P450 2C19 (Homo sapiens) (UniProt P33261). The experiment in a line: Cytochrome P450 Family 2 Subfamily C Member 19 (CYP2C19) small molecule antagonists: luciferase reporter qHTS assay (AID 1671197). Also: nearly all actives have a fitted effect of over 65% in size. Conditions: P450-Glo CYP2C19 enzyme, luciferin luminescence, 1 h; series mostly up to 52.9 µM. The method in brief: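 P450-Glo CYP2C19 screening system; proluciferin substrate; DMSO compound stocks; 10 min RT preincubation; NADPH regeneration, 1 h at 37C; luciferin detection reagent, 20 min RT; luminescence as RLU.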
On the technique in general: A reporter such as luciferase makes a cellular process visible.

Assay [3] concerns the target Cytochrome P450 2C9 (Homo sapiens) (UniProt P11712). The experiment in a line: Cytochrome P450 Family 2 Subfamily C Member 9 (CYP2C9) small molecule antagonists: luciferase reporter qHTS assay (AID 1671198). Also: nearly all actives have a fitted effect of over 50% in size. Also: potency is read from the fitted curve at half-maximal effect. Particulars: P450-Glo CYP2C9 enzyme assay, luciferin luminescence; series mostly up to 115 µM. The method in brief: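 Enzyme-substrate mix preincubated with compound 10 min at room temperature; reaction started with NADPH regeneration solution, 1 h 37C. Luminescent luciferin product read after 20 min detection reagent.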

The target of assay [4] is Cytochrome P450 1A2 (Homo sapiens) (UniProt P05177). The experiment in a line: Cytochrome P450 Family 1 Subfamily A Member 2 (CYP1A2) small molecule antagonists: luciferase reporter qHTS assay (AID 1671199). Also: nearly all actives have a fitted effect of over 50% in size. Also: potency is read from the fitted curve at half-maximal effect. Particulars: P450-Glo CYP1A2 enzyme, luciferin luminescence, 1 h; series mostly up to 53 µM. In outline: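 Human CYP1A2 activity measured with a P450-Glo proluciferin substrate; compounds in DMSO preincubated 10 min at room temperature with enzyme-substrate mix, then NADPH regeneration system added for 1 h. Luciferin detection reagent, 20 min, luminescence read.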

For assay [5], the target named is Cytochrome P450 2D6 (Homo sapiens) (UniProt P10635). The experiment in a line: Cytochrome P450 Family 2 Subfamily D Member 6 (CYP2D6) small molecule antagonists: luciferase reporter qHTS assay (AID 1671196). Also: nearly all actives have a fitted effect of over 50% in size. Also: potency is read from the fitted curve at half-maximal effect. Particulars: P450-Glo CYP2D6 enzyme assay, luciferin luminescence, 1 h; series mostly up to 115 µM. The method in brief: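 CYP2D6 enzyme–substrate mix was held with compound for 10 min at room temperature, then NADPH regeneration solution was added and the reaction ran 1 h at room temperature. Luciferin product was detected by luminescence after 20 min with detection reagent.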

The target of assay [6] is Cytochrome P450 3A4 (Homo sapiens) (UniProt P08684). The experiment in a line: Cytochrome P450 Family 3 Subfamily A Member 4 (CYP3A4) small molecule antagonists: luciferase reporter qHTS assay (AID 1671201). Also: nearly all actives have a fitted effect of over 50% in size. Also: potency is read from the fitted curve at half-maximal effect. Particulars: P450-Glo CYP3A4 enzyme, luciferin luminescence, 1 h; series mostly up to 115 µM. In outline:
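Compounds in DMSO were pin-transferred onto CYP3A4 enzyme-substrate mix and held 10 min at room temperature. NADPH regenerating solution started the reaction for 1 h; luciferin detection reagent stopped it, and luminescence was read after 20 min.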

Results filed as inconclusive are left out. Calls of active or inactive are those of the source. Calls follow the shape of the dose curve; as a rule, active = well fitted curve in the direction sought with a large enough effect in the repeat runs; inconclusive = weak or mixed curves; inactive = no such curve, though single readings can be large; an effect the other way counts as inactive or inconclusive.

This passage reports Potency results from PubChem BioAssay (Tox21).

Voltage-gated inwardly rectifying potassium channel KCNH2 (Homo sapiens), sequence (Q12809 whole entry, looked up): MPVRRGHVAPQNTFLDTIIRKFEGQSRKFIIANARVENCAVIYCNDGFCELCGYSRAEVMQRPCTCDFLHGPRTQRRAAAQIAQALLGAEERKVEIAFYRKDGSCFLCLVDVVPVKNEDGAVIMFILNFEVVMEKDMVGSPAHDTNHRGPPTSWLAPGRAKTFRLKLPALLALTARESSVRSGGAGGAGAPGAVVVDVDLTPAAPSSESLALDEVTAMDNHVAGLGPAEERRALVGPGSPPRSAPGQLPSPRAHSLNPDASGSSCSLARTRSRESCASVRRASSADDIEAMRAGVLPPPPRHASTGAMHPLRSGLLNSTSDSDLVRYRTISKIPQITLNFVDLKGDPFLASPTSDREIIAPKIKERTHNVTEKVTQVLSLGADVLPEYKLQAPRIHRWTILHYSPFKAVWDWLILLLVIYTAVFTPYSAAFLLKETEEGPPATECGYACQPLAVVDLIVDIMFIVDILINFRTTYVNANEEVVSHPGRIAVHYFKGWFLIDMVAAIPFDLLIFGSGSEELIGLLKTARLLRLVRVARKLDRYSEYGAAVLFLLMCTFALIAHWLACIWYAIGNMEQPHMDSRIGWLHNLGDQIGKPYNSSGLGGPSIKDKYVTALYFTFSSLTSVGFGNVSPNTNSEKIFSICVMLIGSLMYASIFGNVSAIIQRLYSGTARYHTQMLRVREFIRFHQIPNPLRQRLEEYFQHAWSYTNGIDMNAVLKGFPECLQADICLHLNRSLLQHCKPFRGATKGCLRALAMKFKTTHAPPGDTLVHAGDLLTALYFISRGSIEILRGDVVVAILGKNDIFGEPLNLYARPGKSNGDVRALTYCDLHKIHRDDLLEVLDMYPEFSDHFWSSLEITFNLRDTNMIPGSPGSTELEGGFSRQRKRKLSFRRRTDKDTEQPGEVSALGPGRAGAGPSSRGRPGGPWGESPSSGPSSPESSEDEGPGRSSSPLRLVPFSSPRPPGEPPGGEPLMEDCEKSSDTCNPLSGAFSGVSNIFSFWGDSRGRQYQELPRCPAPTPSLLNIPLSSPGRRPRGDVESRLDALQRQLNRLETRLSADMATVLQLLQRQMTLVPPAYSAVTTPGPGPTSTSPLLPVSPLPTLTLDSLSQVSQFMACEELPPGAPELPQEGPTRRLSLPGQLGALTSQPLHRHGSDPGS
Cytochrome P450 3A4 (Homo sapiens), sequence (P08684 whole entry, looked up): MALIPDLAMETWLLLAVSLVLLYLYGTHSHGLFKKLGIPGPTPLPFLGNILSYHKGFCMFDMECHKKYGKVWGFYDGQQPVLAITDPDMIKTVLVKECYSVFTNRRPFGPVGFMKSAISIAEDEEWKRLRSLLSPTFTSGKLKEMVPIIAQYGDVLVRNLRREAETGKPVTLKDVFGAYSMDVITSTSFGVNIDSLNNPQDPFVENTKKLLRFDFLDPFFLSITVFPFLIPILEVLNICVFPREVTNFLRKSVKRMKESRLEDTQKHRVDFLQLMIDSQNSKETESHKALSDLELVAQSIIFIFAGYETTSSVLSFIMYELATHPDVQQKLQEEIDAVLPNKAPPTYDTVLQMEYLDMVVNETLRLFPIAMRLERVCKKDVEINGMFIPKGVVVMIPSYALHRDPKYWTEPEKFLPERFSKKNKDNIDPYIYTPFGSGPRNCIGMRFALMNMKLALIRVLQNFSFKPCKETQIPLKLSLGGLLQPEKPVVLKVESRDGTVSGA
Cytochrome P450 2C19 (Homo sapiens), sequence (P33261 whole entry, looked up): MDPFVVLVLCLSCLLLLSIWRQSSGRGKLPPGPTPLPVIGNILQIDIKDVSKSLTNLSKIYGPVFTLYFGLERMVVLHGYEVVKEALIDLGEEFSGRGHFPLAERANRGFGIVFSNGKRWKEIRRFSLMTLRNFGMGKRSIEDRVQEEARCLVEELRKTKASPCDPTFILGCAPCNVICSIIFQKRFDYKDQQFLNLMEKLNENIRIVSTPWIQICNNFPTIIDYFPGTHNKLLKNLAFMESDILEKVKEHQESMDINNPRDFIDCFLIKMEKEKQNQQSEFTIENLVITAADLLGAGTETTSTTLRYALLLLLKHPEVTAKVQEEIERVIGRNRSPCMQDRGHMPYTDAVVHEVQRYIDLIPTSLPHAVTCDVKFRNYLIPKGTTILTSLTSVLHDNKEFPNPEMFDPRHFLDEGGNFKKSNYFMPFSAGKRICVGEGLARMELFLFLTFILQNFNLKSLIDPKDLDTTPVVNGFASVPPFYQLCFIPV
Cytochrome P450 1A2 (Homo sapiens), sequence (P05177 whole entry, looked up): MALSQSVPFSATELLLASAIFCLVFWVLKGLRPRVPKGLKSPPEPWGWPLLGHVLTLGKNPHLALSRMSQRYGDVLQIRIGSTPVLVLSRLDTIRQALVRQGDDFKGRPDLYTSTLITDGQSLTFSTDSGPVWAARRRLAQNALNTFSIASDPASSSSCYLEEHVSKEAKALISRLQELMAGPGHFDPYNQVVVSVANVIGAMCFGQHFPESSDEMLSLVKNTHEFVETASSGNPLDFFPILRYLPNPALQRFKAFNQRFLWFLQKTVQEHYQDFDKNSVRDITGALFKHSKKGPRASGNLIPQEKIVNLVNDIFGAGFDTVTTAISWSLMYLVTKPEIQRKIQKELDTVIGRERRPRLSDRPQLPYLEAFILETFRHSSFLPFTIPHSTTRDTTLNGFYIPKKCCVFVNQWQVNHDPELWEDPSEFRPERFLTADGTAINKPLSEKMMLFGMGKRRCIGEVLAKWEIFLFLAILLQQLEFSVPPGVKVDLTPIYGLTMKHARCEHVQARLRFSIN
Cytochrome P450 2C9 (Homo sapiens), sequence (P11712 whole entry, looked up): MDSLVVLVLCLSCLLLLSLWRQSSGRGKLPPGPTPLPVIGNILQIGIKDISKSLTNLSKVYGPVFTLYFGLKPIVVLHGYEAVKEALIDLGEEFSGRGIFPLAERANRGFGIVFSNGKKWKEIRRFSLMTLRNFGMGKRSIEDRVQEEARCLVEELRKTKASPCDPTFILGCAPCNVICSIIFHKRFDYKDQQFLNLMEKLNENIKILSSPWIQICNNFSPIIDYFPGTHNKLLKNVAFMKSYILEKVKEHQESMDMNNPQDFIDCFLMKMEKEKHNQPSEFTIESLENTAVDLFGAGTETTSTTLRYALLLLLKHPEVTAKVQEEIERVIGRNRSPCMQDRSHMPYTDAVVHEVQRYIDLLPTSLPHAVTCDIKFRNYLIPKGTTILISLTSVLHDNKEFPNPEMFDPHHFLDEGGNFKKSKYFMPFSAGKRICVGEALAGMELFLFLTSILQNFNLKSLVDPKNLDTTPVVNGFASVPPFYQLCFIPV
Cytochrome P450 2D6 (Homo sapiens), sequence (P10635 whole entry, looked up): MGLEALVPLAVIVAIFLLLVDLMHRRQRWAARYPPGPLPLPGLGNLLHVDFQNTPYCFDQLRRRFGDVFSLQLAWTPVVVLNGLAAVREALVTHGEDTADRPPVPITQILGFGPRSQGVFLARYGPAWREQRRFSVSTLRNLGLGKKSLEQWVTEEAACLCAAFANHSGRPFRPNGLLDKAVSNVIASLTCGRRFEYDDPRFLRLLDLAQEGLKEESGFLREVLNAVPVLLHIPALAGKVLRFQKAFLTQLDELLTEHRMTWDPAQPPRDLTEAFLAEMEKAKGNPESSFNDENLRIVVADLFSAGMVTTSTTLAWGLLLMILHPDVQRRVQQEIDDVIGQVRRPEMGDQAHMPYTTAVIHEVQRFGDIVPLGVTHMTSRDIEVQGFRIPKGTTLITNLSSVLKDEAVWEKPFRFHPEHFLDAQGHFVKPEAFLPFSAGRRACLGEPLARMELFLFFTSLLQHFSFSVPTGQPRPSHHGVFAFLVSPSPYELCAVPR

Take `COCCc1ccc(OCC(O)CNC(C)C)cc1` (configuration not stated): the Potency entry in assay [1] is “inactive”.
As for `CCN(CC)CCOCCOC(=O)C1(c2ccccc2)CCCC1`, the Potency result in assay [2], in assay [3], in assay [4] and in assay [1] was “inactive” throughout.
Regarding `CC(=O)Nc1c(I)cc(I)c(C(=O)O)c1I`, the results for the Potency in assay [5] and in assay [4] were 27.5 µM (active) and 24.5 µM (active), respectively. Besides, in assay [1], the Potency entry is “inactive”.
On to `Cc1c(O)cccc1O`, for which the Potency result in assay [5] was “inactive”. The Potency in assay [6] was 32.5 µM (active).
Regarding `CC(=O)OCC(=O)[C@@]1(O)CCC2C3CCC4=CC(=O)CC[C@]4(C)C3[C@@H](O)C[C@@]21C` (some centres not stated), the Potency result in assay [2], in assay [4], in assay [1] and in assay [6] was “inactive” throughout.
Take `CCOC(=O)CC(C)=O`: the Potency result in assay [1] was “inactive”.
In the case of `Brc1c(NC2=NCCN2)ccc2nccnc12`, the Potency result in assay [1] is “inactive”.
As to `CCN1CCC[C@H]1CNC(=O)c1c(O)c(Cl)cc(Cl)c1OC`, the Potency result in assay [2], in assay [3] and in assay [1] was “inactive” in each case.
For `O=C(CCCN1CCC(O)(c2cccc(C(F)(F)F)c2)CC1)c1ccc(F)cc1`, the Potency result in assay [2], in assay [3], in assay [4] and in assay [6] was “inactive” in each case.
In the case of `CCn1nc(C(=O)O)c(=O)c2cc3c(cc21)OCO3`, the Potency entry in assay [1] was “inactive”.
In the case of `N=C(N)c1ccccc1`, the Potency entry in assay [2], in assay [3] and in assay [4] was “inactive” throughout.
For the compound `CCCCC(CC)COC(=O)c1ccccc1O` (configuration not stated), the Potency result in assay [2], in assay [3], in assay [4] and in assay [1] was “inactive” each time.
Regarding `Oc1ccc(C2CNCCc3c2cc(O)c(O)c3Cl)cc1` (configuration not stated), the Potency entry in assay [4], in assay [1] and in assay [6] was “inactive” in each case.
For the compound `CO/N=C(/C(=O)N[C@@H]1C(=O)N2C(C(=O)OCOC(=O)C(C)(C)C)=C(C)CS[C@H]12)c1csc(N)n1`, in assay [3], the Potency was 11 µM (active).
As for `CC(=O)OCC(CCn1cnc2cnc(N)nc21)COC(C)=O`, the Potency entry in assay [2], in assay [3], in assay [1] and in assay [6] was “inactive” each time.
`CC/C=C\CCOC(C)=O`: the Potency entry in assay [2], in assay [3], in assay [4], in assay [1] and in assay [6] was “inactive” each time.
Consider `c1ccc(CC2=NCCN2)cc1`, for which the Potency result in assay [3], in assay [4] and in assay [1] was “inactive” throughout.
